# Source: the supplement of paper PMC9135407
# Where “and” joins values, the source holds several entries; their conditions need not be identical. Equal values may be shown once. Where a name gives a salt, the structure may show the parent alone. The whole screen tested about 5,800 compounds, of which about 620 (11%) showed activity. The entries come from a sample that favours actives as a whole. A number with no mark means an inactive call.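 Rule for the calls: active = score above a cut-off or among the top three wells of a plate; in these data no inactive exceeds 0.85.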
# Tested on: primary human hepatic stellate cells (donor 1)
# Experiment: scaled lipid accumulation score (0 = DMSO-like, 1 = nortriptyline-like); higher = stronger HSC inactivation (lipid re-accumulation), active = hit call of the paper
# Details: 48 h
# Procedure: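 Primary lipid accumulation screen in primary human hepatic stellate cell myofibroblasts (donor 1, passage 8) in 384-well plates. 100 nL of library compound was pin-transferred into 30 µL medium in duplicate, and cells were treated for 48 h. The 'Scaled' score combines distance from plate baseline, toxicity and reproducibility penalties, and is normalised to nortriptyline (positive) and DMSO (negative) controls on each plate. A hit is defined as scaled >0.85 or among the top 3 wells per plate.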
# [1] = library stock concentration: 1 mM
# [2] = library stock concentration: 10 mM
# [3] = library stock concentration: 80 uM
# [4] = library stock concentration: 400 uM
# [5] = library stock concentration: 2 mM
# [6] = library stock concentration: 3.33 mM
# [7] = library stock concentration: 6.9 mM
smiles,measurement,setting,value
CCCCC/C=C\C/C=C\C/C=C\C/C=C\CCCC(=O)NOCCO [oxy-Arachidonoyl Ethanolamide],scaled lipid accumulation score,[1],0.014
C[C@H](N)C(=O)N[C@@H](C)C(=O)N[C@@H](Cc1ccccc1)C(=O)CCl,scaled lipid accumulation score,library stock concentration: 14.7 mM,0.708
CC(=O)O[C@@]12C[C@@H](C)[C@@]3(O)[C@@H](C=C(CO)C[C@]4(O)C(=O)C(C)=C[C@@H]34)[C@@H]1C2(C)C [Prostratin],scaled lipid accumulation score,[1],0.583 (active)
CCCCCCCCCCCCCC(=O)O[C@@H]1[C@@H](C)[C@@]2(O)[C@@H](C=C(CO)C[C@]3(O)C(=O)C(C)=C[C@@H]23)[C@@H]2C(C)(C)[C@]12OC(C)=O [Phorbol 12-myristate 13-acetate] [listing 1 of 2 here],scaled lipid accumulation score,library stock concentration: 8.1 mM,0.934 (active)
CCCCCCCCCCCCCC(=O)O[C@@H]1[C@@H](C)[C@@]2(O)[C@@H](C=C(CO)C[C@]3(O)C(=O)C(C)=C[C@@H]23)[C@@H]2C(C)(C)[C@]12OC(C)=O [Phorbol 12-myristate 13-acetate] [listing 2 of 2 here],scaled lipid accumulation score,[2],≤ 0
CC(=O)O[C@@H]1CC[C@@]2(C)[C@@H](CC[C@@H]3[C@@H]2CC[C@]2(C)C(=O)CC[C@@H]32)C1 [Androsterone acetate],scaled lipid accumulation score,[2],≤ -0.027
C=CCN1CC[C@]23c4c5ccc(O)c4O[C@H]2/C(=N/N=C2\CC[C@@]4(O)[C@H]6Cc7ccc(O)c8c7[C@@]4(CCN6CC=C)[C@H]2O8)CC[C@@]3(O)[C@H]1C5 [Naloxonazine 2HCl],scaled lipid accumulation score,library stock concentration: 3.1 mM,0.144
N[C@@H]1C[C@H]1c1ccccc1.N[C@H]1C[C@@H]1c1ccccc1 [Tranylcypromine],scaled lipid accumulation score,[3],≤ 0
same,scaled lipid accumulation score,[4],≤ 0
same,scaled lipid accumulation score,[5],≤ 0
same,scaled lipid accumulation score,[2],≤ 0
same,scaled lipid accumulation score,library stock concentration: 15 mM,≤ -0.003
N[C@@H]1C[C@H]1c1ccccc1.N[C@H]1C[C@@H]1c1ccccc1 [Tranylcypromine sulfate],scaled lipid accumulation score,library stock concentration: 8.6 mM,≤ 0
same,scaled lipid accumulation score,[2],≤ 0
C=C(C)[C@@H]1CCC(C)=C[C@H]1C1=C(O)C(=O)C(CCCCC)=CC1=O,scaled lipid accumulation score,[1],0.055
CC1=C2C(=CO[C@H](C)[C@H]2C)C(O)=C(C(=O)O)C1=O [Citrinin],scaled lipid accumulation score,[2],≤ 0
Cn1c2cccc(=O)c-2nc2ccccc21 [Pyocyanin],scaled lipid accumulation score,[1],≤ 0
CC(=O)OC1CN2CCC1CC2 (configuration not stated),scaled lipid accumulation score,[2],0.001
CCCCC/C=C\C/C=C\C/C=C\C/C=C\CCCC(=O)NC1CC1 [Arachidonoyl Cyclopropylamide],scaled lipid accumulation score,[1],≤ 0
"CN(C(=O)Cc1ccc(Cl)c(Cl)c1)C(CN1CCCC1)c1cccc(OCC(=O)O)c1 (configuration not stated) [ICI 204,448 hydrochloride]",scaled lipid accumulation score,[2],0.053
CN(C(=O)Cc1ccccc1)C(CN1CCCC1)c1ccccc1 (configuration not stated) [N-MPPP Hydrochloride],scaled lipid accumulation score,[2],0.172
"CN(C(=O)Cc1ccc(Cl)c(Cl)c1)[C@H](CN1CCCC1)c1ccccc1.Cl [ICI-199,441 hydrochloride]",scaled lipid accumulation score,[2],1.58 (active)
CCCCCc1cc(O)c2c(c1)OC(C)(C)C1CCC(C(=O)O)=CC21 (configuration not stated) [Tetrahydrocannabinol-7-oic acid],scaled lipid accumulation score,[1],≤ -0.021
COc1cc(CNC(=O)CCCCCCC(C)C)c(I)cc1O,scaled lipid accumulation score,[1],≤ 0
COc1cc2c3cc1Oc1cc(ccc1O)C[C@@H]1c4c(cc(OC)c(O)c4Oc4cccc(c4)C[C@@H]3N(C)CC2)CC[N+]1(C)C [Tubocurarine chloride pentahydrate (+)],scaled lipid accumulation score,,0.039
"COc1ccc2[nH]c3c(c2c1)CCNC3 [6-Methoxy-1,2,3,4-tetrahydro-9H-pyrido[3,4b] indole]",scaled lipid accumulation score,[2],0.691
O=c1ccc2[nH]cc(C3=CCNCC3)c2[nH]1,scaled lipid accumulation score,[2],0.084 and ≤ -0.006
COc1ccc2[nH]cc(C3=CCNCC3)c2c1.COc1ccc2[nH]cc(C3=CCNCC3)c2c1.O=C(O)CCC(=O)O,scaled lipid accumulation score,[2],1.68 (active)
CCCOc1ccc2[nH]cc(C3=CCNCC3)c2n1,scaled lipid accumulation score,[2],0.748
N#Cc1ccc(N2CCN(C(=O)COc3ccc4[nH]cc(CCN)c4c3)CC2)cc1 [Donitriptan hydrochloride],scaled lipid accumulation score,[2],≤ 0
CN1CC[C@@H]2CN3CCc4cccc(c43)[C@@H]2C1 [SDZ SER 082 fumarate],scaled lipid accumulation score,[2],≤ -0.006
CCCCCC(=O)N[C@H]1CCOC1=O [N-hexanoyl-L-Homoserine lactone],scaled lipid accumulation score,[1],≤ 0
CO[C@H](C/C=C\C=C\CC/C=C/C[C@H](C)/C=C/C(=C\C(=O)O)CC(=O)O)/C(C)=C\C=C(/C)C(=O)O [Bongkrekic acid],scaled lipid accumulation score,[1],≤ -0.014
N#CC(C#N)=Cc1ccc(O)cc1 [Tyrphostin-8],scaled lipid accumulation score,library stock concentration: 29.4 mM,≤ -0.012
CC(Cc1ccc(OCC(=O)O)cc1)NCC(O)c1cccc(Cl)c1 (configuration not stated),scaled lipid accumulation score,[2],0.056
COc1cc2c(cc1O)[C@@H]1Cc3ccc(OC)c(O)c3CN1CC2 [Scoulerine],scaled lipid accumulation score,,0.07
COc1cc2c(cc1O)C(CCc1ccc(Cl)cc1)N(C)CC2.Cl (configuration not stated),scaled lipid accumulation score,[2],0.872 (active)
"COc1ccc(CC2c3cc(OC)c(OC)cc3CCN2C)cc1OC (racemic) [Laudanosine (R,S)]",scaled lipid accumulation score,,≤ 0
C/C1=C/C(=O)O[C@@H]2C[C@@H](CC[C@H](C)/C=C\CC1)O[C@@](O)([C@@H]1CSC(=O)N1)C2 [Latrunculin B],scaled lipid accumulation score,library stock concentration: 12.6 mM,0.632
CCCCC/C=C\C/C=C\C/C=C\C/C=C\CCCC(=O)N[C@@H](C)CO [S-1 Methanandamide],scaled lipid accumulation score,[1],≤ 0
CN1C2CC(=O)CC1C(O)C2 (configuration not stated) [6-Hydroxytropinone],scaled lipid accumulation score,,≤ 0
CN1[C@@H](C[C@@H](O)c2ccccc2)CCC[C@H]1C[C@H](O)c1ccccc1 [Lobelanidine hydrochloride],scaled lipid accumulation score,,0.194
O=C(O)C1=CCCN(CCOC(c2ccc(C(F)(F)F)cc2)c2ccc(C(F)(F)F)cc2)C1 [CI 966 hydrochloride],scaled lipid accumulation score,[2],≤ -0.006
CC1=C(O)C(=O)C=C2C1=CC=C1[C@@]2(C)CC[C@@]2(C)[C@@H]3C[C@](C)(C(=O)O)CC[C@]3(C)CC[C@]12C [Celastrol] [listing 1 of 2 here],scaled lipid accumulation score,[1],1.34 (active)
O=C1C=C2C(C(C)=C1O)=CC=C3[C@]2(CCC4([C@@H]5C[C@@](CC[C@@]5(CC[C@]34C)C)([C@@](O)=O)C)C)C (some centres not stated) [Celastrol],scaled lipid accumulation score,[5],1.14 (active)
same,scaled lipid accumulation score,[2],1.14 (active)
CC1=C(O)C(=O)C=C2C1=CC=C1[C@@]2(C)CC[C@@]2(C)[C@@H]3C[C@](C)(C(=O)O)CC[C@]3(C)CC[C@]12C [Celastrol] [listing 2 of 2 here],scaled lipid accumulation score,[3],0.019
same,scaled lipid accumulation score,[4],0.093
same,scaled lipid accumulation score,[2],0.392
CN1CCN(C(=O)O[C@H]2c3nccnc3C(=O)N2c2ccc(Cl)cn2)CC1,scaled lipid accumulation score,[2],0.134
CN1CCN(C(=O)O[C@H]2c3nccnc3C(=O)N2c2ccc(Cl)cn2)CC1 [Eszopiclone],scaled lipid accumulation score,[2],≤ 0
C#CCN[C@H](C)Cc1ccccc1 [R-(-)-Desmethyldeprenyl hydrochloride],scaled lipid accumulation score,[2],≤ 0
CC[C@@H]1C=CC=CC[C@H](C)[C@@H](O)[C@@H](C)C(=O)[C@H](C)[C@@H](O)[C@H](C)C(=O)[C@H](C)[C@@H](O)[C@H](C)C=CC(=O)O[C@H]2[C@@H](C)[C@@H](CC1)O[C@@]1(CC[C@@H](C)[C@@H](C[C@H](C)O)O1)[C@@H]2C,scaled lipid accumulation score,[2],≤ 0
CN1[C@@H]2CC[C@H]1C[C@@H](OC(=O)C(CO)c1ccccc1)C2 (some centres not stated) [Atropine],scaled lipid accumulation score,[6],≤ 0
same,scaled lipid accumulation score,[2],≤ 0
CN1[C@@H]2CC[C@H]1C[C@@H](OC(=O)[C@H](CO)c1ccccc1)C2 [L-Hyoscyamine],scaled lipid accumulation score,[2],≤ -0.07
COc1ccc(C(=O)OC2C[C@H]3CC[C@@H](C2)N3C)cc1OC (some centres not stated) [Convolamine hydrochloride],scaled lipid accumulation score,,0.027
CN1[C@@H]2CC[C@H]1C[C@@H](OC(=O)C(CO)c1ccccc1)C2 (some centres not stated),scaled lipid accumulation score,[2],≤ 0
CCC(Oc1ccc(Cl)cc1)C(=O)OC1CC2CCC(C1)N2C.O=C(O)/C=C\C(=O)O (configuration not stated) [SM-21 maleate],scaled lipid accumulation score,[2],0.886 (active)
CN1[C@@H]2CC[C@H]1C[C@@H](OC(=O)[C@H](CO)c1ccccc1)C2 [Hyoscyamine],scaled lipid accumulation score,[6],≤ 0
same,scaled lipid accumulation score,[7],≤ -0.001
same,scaled lipid accumulation score,[2],≤ 0 and 0.017
CN1[C@@H]2CC[C@H]1C[C@@H](OC(=O)C(CO)c1ccccc1)C2 (some centres not stated) [Atropine sulfate],scaled lipid accumulation score,library stock concentration: 5.2 mM,0.019
same,scaled lipid accumulation score,[7],0.018
same,scaled lipid accumulation score,[2],0.196 and ≤ 0
CN1[C@@H]2CC[C@H]1CC(OC(=O)N1Cc3ccccc3NC1=O)C2 (some centres not stated) [DAU 5884 hydrochloride],scaled lipid accumulation score,[2],≤ -0.001
CN1[C@@H]2CC[C@H]1C[C@@H](OC(=O)[C@H](CO)c1ccccc1)C2 [Hyoscyamine (L)],scaled lipid accumulation score,,≤ 0
CC(C(=O)OC1CC2CCC(C1)N2C)c1ccc(Br)cc1.O=C(O)/C=C\C(=O)O (configuration not stated) [PG-9 maleate],scaled lipid accumulation score,[2],0.958 (active)
CN1[C@@H]2CC[C@H]1C[C@@H](OC(=O)C(CO)c1ccccc1)C2 (some centres not stated) [Atropine sulfate monohydrate],scaled lipid accumulation score,,0.118
CNCC(O)c1ccc(O)c(OC)c1 (stereo not drawn) [Metanephrine hydrochloride DL],scaled lipid accumulation score,,0.001
"CCCCCC1OC1C/C=C\CCCCCCCC(=O)O (configuration not stated) [Leukotoxin B (12,13-EODE)]",scaled lipid accumulation score,library stock concentration: 100 uM,≤ -0.021
CCCCCC[C@H]1C(=O)O[C@H](C)[C@H](NC(=O)c2cccc(NC=O)c2O)C(=O)O[C@@H](C)[C@@H]1OC(=O)CC(C)C [Antimycin A],scaled lipid accumulation score,,0.274
